# Data as given in PubChem BioAssay.
# Active and inactive are the calls of the source. Unless noted, the rule behind the calls is not given here.
# Key:
# [1] = anti-His antibody binders, primary screen, artefact control for SMM control protein annotation, biochemical, small-molecule microarray, 635 nm fluorescence (AID 1128); conditions: anti-His Alexa647 antibody binding, higher = more signal;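 note: score merges feature fluorescence with signal-to-noise for each printed compound spot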
# [2] = system: Human papillomavirus type 1a E7 protein (residues 1-88); experiment: HPV1a E7 small-molecule binders, primary screen, biochemical, small-molecule microarray, residues 1-88, 635 nm (AID 1129); conditions: small-molecule microarray binding, fluorescence 635 nm; higher = more signal
# [3] = target: Focal adhesion kinase 1 (Homo sapiens) (UniProt Q05397); experiment: small-molecule microarray binders of FAK, primary screen, biochemical, 635/667 nm fluorescence, BSA, DTT (AID 1130); conditions: PTK2 binding, 635 nm fluorescence, higher = more signal;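 note: composite of spot emission at 667 nm and signal to noise over triplicate slides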
# Chain of Focal adhesion kinase 1 (Homo sapiens) (Q05397 whole entry, looked up): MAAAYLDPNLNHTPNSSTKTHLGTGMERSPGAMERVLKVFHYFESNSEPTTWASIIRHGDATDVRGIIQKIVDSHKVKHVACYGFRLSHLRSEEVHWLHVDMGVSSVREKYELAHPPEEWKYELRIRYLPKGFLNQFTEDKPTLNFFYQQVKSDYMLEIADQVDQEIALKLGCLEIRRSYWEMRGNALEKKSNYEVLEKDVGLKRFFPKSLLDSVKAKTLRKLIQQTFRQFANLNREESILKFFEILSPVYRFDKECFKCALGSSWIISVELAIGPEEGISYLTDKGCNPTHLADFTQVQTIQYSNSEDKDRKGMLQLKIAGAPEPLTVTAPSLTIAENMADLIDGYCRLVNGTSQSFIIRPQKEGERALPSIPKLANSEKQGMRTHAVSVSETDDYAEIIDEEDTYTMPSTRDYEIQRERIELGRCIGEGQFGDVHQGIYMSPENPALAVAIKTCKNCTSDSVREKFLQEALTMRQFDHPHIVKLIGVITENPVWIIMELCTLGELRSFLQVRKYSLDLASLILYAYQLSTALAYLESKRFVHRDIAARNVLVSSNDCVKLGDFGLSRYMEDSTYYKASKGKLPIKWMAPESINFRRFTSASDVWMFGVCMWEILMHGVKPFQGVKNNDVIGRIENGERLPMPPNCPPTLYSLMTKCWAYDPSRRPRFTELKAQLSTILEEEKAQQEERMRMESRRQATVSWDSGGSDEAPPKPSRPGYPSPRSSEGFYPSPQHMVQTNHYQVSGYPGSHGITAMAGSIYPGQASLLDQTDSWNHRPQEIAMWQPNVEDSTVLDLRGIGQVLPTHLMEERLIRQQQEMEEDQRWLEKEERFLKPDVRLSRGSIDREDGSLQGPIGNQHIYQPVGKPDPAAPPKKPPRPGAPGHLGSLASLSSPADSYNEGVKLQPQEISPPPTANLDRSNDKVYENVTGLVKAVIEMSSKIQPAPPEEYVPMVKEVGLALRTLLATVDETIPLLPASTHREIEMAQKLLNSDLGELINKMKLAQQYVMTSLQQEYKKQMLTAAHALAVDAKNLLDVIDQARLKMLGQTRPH
# [4] = system: Fibrinogen (Alexa647-labelled); experiment: fibrinogen binders on compound microarrays, profiling panel, artefact control for SMM control-protein annotation, biochemical, small-molecule microarray, 635/667 nm fluorescence (AID 1131); conditions: fibrinogen-A647 binding fluorescence, higher = more signal;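 note: z-score merges 667 nm fluorescence with per-spot signal-to-noise over triplicate slides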
# [5] = target: Follistatin (Homo sapiens) (UniProt P19883); experiment: follistatin binders on small-molecule microarrays, primary screen, biochemical, small-molecule microarray, 635/667 nm fluorescence (AID 1132); conditions: FST binding, 635 nm fluorescence, higher = more signal
# Chain of Follistatin (Homo sapiens) (P19883 whole entry, looked up): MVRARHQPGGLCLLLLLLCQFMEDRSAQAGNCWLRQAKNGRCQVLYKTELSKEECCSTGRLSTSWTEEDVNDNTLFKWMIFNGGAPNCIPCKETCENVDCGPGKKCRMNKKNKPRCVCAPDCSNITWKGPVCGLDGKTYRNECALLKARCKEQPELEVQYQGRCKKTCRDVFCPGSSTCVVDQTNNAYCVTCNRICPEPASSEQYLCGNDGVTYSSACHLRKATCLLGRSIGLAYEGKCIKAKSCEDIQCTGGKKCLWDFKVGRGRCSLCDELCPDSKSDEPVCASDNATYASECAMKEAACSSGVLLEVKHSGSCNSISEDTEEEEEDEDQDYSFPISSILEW
# [6] = target: Fibroblast growth factor 2 (Homo sapiens) (UniProt P09038); experiment: FGF2 binders on small-molecule microarrays, primary screen, biochemical, small-molecule microarray, 635/667 nm fluorescence (AID 1133); conditions: small-molecule microarray binding, FGF2, fluorescence 635/667; higher = more signal
# Chain of Fibroblast growth factor 2 (Homo sapiens) (P09038 whole entry, looked up): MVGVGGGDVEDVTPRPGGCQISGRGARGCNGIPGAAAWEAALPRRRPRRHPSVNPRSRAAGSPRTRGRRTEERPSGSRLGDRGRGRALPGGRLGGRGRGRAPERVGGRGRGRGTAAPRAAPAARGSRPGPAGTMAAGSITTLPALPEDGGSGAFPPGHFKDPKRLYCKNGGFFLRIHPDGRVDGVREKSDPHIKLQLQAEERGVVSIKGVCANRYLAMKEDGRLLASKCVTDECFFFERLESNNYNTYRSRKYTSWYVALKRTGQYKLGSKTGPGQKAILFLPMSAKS
# [7] = mitochondrial membrane potential change in A549 cells, profiling panel, cell-based, JC-1 fluorescence, basal, 24 h, 100 nL (AID 1138); conditions: higher = more signal;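 note: A549 lung adenocarcinoma cells under basal conditions with no added stimulus; test concentration not given here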
# Lefty1 = Lefty1 binders on small-molecule microarrays, primary screen, biochemical, small-molecule microarray, 635/667 nm fluorescence (AID 1139); conditions: small-molecule microarray binding, fluorescence 635/667; higher = more signal
# [8] = system: wheat germ agglutinin (Triticum aestivum), Alexa647-labelled; experiment: wheat germ agglutinin binders on compound microarrays, profiling panel, artefact control for SMM control-protein annotation, biochemical, small-molecule microarray, 635/667 nm fluorescence (AID 1140); conditions: WGA-A647 binding, 635 nm fluorescence, higher = more signal;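 note: score merges 667 nm feature emission with signal to noise over triplicate slides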
# [9] = target: Luciferin 4-monooxygenase (Photinus pyralis) (UniProt P08659); experiment: firefly luciferase enzyme inhibitors, primary screen, biochemical, luminescence, purified enzyme, 2006 set (AID 1141); conditions: SteadyGlo luminescence, 30 min, higher = more signal, called active from +8 up or from −8 down;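 note: cell-free assay with purified firefly luciferase at 100 ng per well in PBS; test concentration not given here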
# Chain of Luciferin 4-monooxygenase (Photinus pyralis) (P08659 whole entry, looked up): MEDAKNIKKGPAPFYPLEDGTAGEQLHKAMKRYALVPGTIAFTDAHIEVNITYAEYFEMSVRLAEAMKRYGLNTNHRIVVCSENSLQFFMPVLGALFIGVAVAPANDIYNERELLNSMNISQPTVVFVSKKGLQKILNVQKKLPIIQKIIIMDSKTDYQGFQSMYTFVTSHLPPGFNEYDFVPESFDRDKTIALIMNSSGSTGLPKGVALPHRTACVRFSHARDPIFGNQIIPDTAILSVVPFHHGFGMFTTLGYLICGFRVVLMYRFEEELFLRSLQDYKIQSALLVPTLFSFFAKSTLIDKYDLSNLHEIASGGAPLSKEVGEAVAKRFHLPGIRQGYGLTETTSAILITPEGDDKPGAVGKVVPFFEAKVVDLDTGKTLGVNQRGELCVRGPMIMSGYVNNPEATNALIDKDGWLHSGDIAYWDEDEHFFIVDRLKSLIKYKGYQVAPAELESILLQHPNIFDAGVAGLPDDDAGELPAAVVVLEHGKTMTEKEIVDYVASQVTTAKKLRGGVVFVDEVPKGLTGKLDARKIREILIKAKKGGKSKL
# [10] = system: Wnt5a (protein binding on small-molecule microarray); experiment: Wnt5a binders on small-molecule microarray, primary screen, biophysical, 635/667 nm fluorescence (AID 1142); conditions: 635 nm fluorescence, higher = more signal;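 note: fluorescence read at 667 nm with signal to noise per printed feature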
# [11] = cell viability in Huh7 cells, primary screen, cytotoxicity control for HCV replication inhibitor project, CellTiter-Glo luminescence, basal, 48 h (AID 1143); conditions: Huh7 HCV replicon, higher = more signal, called active from +8 up or from −8 down;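 note: Huh7 hepatoma cells carrying a hepatitis C replication reporter with no stimulus; test concentration not given here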
# [12] = P. aeruginosa biofilm formation inhibitors, primary screen, PAO1 strain, BacTiter-Glo luminescence, LB-PBS (AID 1144); conditions: 12 h, higher = more signal
# [13] = CREB reporter modulators without forskolin, primary screen, cell-based, PC12, CRE-LacZ reporter, unstimulated (AID 1145); conditions: no forskolin, luminescence, 4.5 h, higher = more signal, called active from +8 up or from −8 down
# [14] = CREB reporter modulators under forskolin, primary screen, cell-based, PC12, CRE-LacZ reporter, forskolin-stimulated (AID 1146); conditions: luminescence, 4.5 h, higher = more signal, called active from +8 up or from −8 down;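 note: PC12 cells with 6xCRE LacZ reporter stimulated by forskolin 10 µM; beta-galactosidase reporter signal reflecting CREB driven transcription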
# [15] = target: Streptavidin (Streptomyces avidinii) (UniProt P22629); experiment: streptavidin binders on small-molecule microarray, primary screen, artefact control for SMM compound annotation, biophysical, 635/667 nm fluorescence (AID 1147); conditions: streptavidin binding, higher = more signal;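 note: signal reflects streptavidin binding to arrayed compounds as a control protein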
# Chain of Streptavidin (Streptomyces avidinii) (P22629 whole entry, looked up): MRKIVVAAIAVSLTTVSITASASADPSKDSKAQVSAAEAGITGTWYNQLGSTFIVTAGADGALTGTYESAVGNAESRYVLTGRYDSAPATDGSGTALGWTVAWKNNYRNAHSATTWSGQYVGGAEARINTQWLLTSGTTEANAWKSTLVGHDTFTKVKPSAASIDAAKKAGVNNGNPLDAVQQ
# [16] = small-molecule binders of probe aInhba, primary screen, biochemical, small-molecule microarray, 635/667 nm fluorescence (AID 1148); conditions: higher = more signal;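 note: score merges 667nm spot fluorescence with signal-to-noise for antibody binding to printed compounds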
# Torsin-1A (Homo sapiens) [17] = target: Torsin-1A (Homo sapiens) (UniProt O14656); experiment: torsin A binders from cell lysate, primary screen, small-molecule microarray, wild-type, 635/667 nm (AID 1149); conditions: COS7 hTOR1A-WT lysate, 635 nm fluorescence, higher = more signal
# Chain of Torsin-1A (Homo sapiens) (O14656 whole entry, looked up): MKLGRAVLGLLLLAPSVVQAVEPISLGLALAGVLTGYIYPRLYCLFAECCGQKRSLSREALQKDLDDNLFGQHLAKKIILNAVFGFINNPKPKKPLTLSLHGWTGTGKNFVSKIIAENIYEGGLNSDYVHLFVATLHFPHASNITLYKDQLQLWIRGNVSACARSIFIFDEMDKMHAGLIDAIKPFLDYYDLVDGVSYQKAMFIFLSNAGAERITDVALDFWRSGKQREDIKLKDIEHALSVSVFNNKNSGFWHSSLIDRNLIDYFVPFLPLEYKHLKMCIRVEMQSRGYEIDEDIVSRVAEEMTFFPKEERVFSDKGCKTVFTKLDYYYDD
# Torsin-1A (Homo sapiens) [18] = target: Torsin-1A (Homo sapiens) (UniProt O14656); experiment: small-molecule binders of mutant TOR1A in lysate, primary screen, cell lysate, small-molecule microarray, COS7 lysate, 635/667 nm fluorescence (AID 1150); conditions: COS7 hTOR1A mutant lysate, 635 nm fluorescence, higher = more signal;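 note: score pools 667 nm emission and signal to noise measuring lysate protein binding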
# [19] = system: Sonic hedgehog protein (Shh); experiment: small-molecule binders of Shh protein, primary screen, biochemical, small-molecule microarray, 635/667 nm fluorescence (AID 1151); conditions: small-molecule microarray binding, 635 nm fluorescence; higher = more signal;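 note: Shh protein binding to compounds spotted on small-molecule microarray slides; score combines spot fluorescence intensity with signal-to-noise across triplicate slides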
SMILES,composite z-score [1],composite z-score [2],composite z-score [3],composite z-score [4],composite z-score [5],composite z-score [6],z-score [7],composite z-score (Lefty1),composite z-score [8],z-score [9],composite z-score [10],z-score [11],z-score [12],z-score [13],z-score [14],composite z-score [15],composite z-score [16],composite z-score (Torsin-1A (Homo sapiens) [17]),composite z-score (Torsin-1A (Homo sapiens) [18]),composite z-score [19]
[N-]=[N+]=Nc1ccccc1C[C@@]1(C(=O)NCCN2CCOCC2)N=C(c2ccc(OCCCO)cc2)O[C@@H]1c1ccccc1,0.76,1.26,0.85,1.03,1.3,1.19,0.662,0.7,0.823,-1.7 (inactive),0.785,-3.8 (inactive),-0.49 (inactive),-0.435 (inactive),-1.61 (inactive),0.302,0.258,0.304,0.617,0.721
COCCOC(=O)N1C(=O)[C@@]2(c3cc(C#CC4=CCCCC4)ccc31)[C@H](C(=O)Nc1nc3ccccc3s1)[C@H]1C(=O)O[C@H](c3ccccc3)[C@H](c3ccccc3)N1[C@@H]2c1ccccc1OCCO,0.772,1.19,2.14,0.766,1.38,0.946,-2.18,1.21,0.845,-1.88 (inactive),0.697,-5.66 (inactive),-1.29 (inactive),-0.878 (inactive),-1.09 (inactive),1.19,0.973,0.0595,0.956,1.49
CCOC(=O)[C@H]1C/C=C/C[C@H](C(=O)OCC)C(=O)O[C@H]2[C@@H](OC)O[C@H](CO)[C@@H](OC(=O)Nc3cccc(F)c3)[C@@H]2OC1=O,1.82,0.712,0.154,0.966,0.247,0.0815,-2.01,1.11,0.452,-1.14 (inactive),0.39,-6.52 (inactive),-0.509 (inactive),0.765 (inactive),-0.848 (inactive),0.555,0.83,-0.24,0.118,0.849
O=C1OCCC/C=C\[C@H]2OC34C=CCN(Cn5nnc6ccccc65)C(=O)[C@H]3N(CCCCCCO)C(=O)[C@@H]4C12 (stereo not given in full),0.919,-0.776,0.326,-2.01,-0.686,-1.58,1.05,-0.394,0.727,-0.254 (inactive),-0.35,-0.599 (inactive),-2.19 (inactive),-1.17 (inactive),-0.729 (inactive),-1.08,-0.214,1.27,1.43,0.326
O=C1[C@H]2C=C(Br)[C@H](C[C@@H]2c2ccccc2)[C@@]12CO2,0.828,0.253,0.004,-0.0786,1.14,0.402,-0.0698,0.785,-0.21,0.266 (inactive),0.127,-0.856 (inactive),0.552 (inactive),1.58 (inactive),4.2 (inactive),0.105,0.0528,0.175,0.273,0.982
CN1C(=O)C2C=CC(C(O)C3=C[C@H]4C[C@@H](C3)C4(C)C)N(Nc3ccccc3)C2C1=O (stereo not given in full),0.274,1.19,0.608,0.816,1.18,0.0364,-0.838,0.446,0.782,-0.179 (inactive),0.0737,0.435 (inactive),-0.79 (inactive),0.812 (inactive),0.767 (inactive),0.186,-0.0313,-0.189,0.276,0.447
